This is a sample that favours compounds with a hit; in the whole collection about 7.2% have one here.
RE007 growth inh: less growth of the S. pombe RE007 Vpr strain | 360,000 tested, 0.21% active | Potency, µM (highest dose often 92.2 µM), inactives show at the top dose activity change, negative = less growth, hits mostly inhibitors | S. pombe RE007 Vpr strain, BacTiter-Glo ATP luminescence, 24 h; active = well fitted falling curve with a large enough effect; inconclusive = small, poorly fitted or top-dose-only effect; inactive = no such curve, though single readings can be large or run the other way; note: % is set by controls: 0 for no effect and ±100 for the full control effect; nearly all actives have a fitted effect of over 50% in size
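Fission yeast RE007 carrying one integrated HIV-1 vpr copy, seeded at OD 0.01 in PMG+AL medium with 23 nL pinned compound. Grown 24 h at 30 degrees; viability read by BacTiter-Glo luminescence after 5 min.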
Marburg entry inh: Marburg virus entry inhibition | Marburg virus pseudotyped entry inhibition, cell reporter | Potency, µM (top dose mostly 37.8 µM), inactives show at the highest dose activity change, negative = inhibition, actives largely listed as inhibitors | 300,000 tested, 1.8% active | AID 540276; calls by dose curve; tested in HEK293 cells; note: % is set by controls: 0 for no effect and ±100 for the full control effect
HCV inh: blocks hepatitis C virus. Huh7.5.1 HCVcc-Cre infection, luciferase reporter, 44 h. Potency, µM (doses to about 41.8 µM), for inactives: at the highest dose activity change, negative = inhibition, hits mostly inhibitors. 340,000 tested, 3.4% active. AID 651820; note: % is set by controls: 0 for no effect and ±100 for the full control effect
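Reporter virus HCVcc-Cre (~0.5 moi) infects cells exposed to compound; seeding density 1,000 cells/well with 4 h settling beforehand. Luminescence, 15 sec read, taken 44 h post-infection following a 15 min RT substrate incubation.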
LASV entry inh: blocks Lassa virus binding to or entry into cells. Lassa virus pseudotype entry inhibition, cell reporter. Potency, µM (top dose mostly 37.9 µM), inactives show at the top dose activity change, negative = inhibition, usual class: inhibitors. 300,000 tested, 1.2% active; calls by dose curve; tested in HEK293 cells; note: % is set by controls: 0 for no effect and ±100 for the full control effect; nearly all actives have a fitted effect of over 50% in size
Sm TGR inh: inhibitors of Schistosoma mansoni thioredoxin glutathione reductase; Q962Y6; AID 485364; 360,000 tested, 3% active; Potency, µM (series often up to 114 µM), for the others: at the highest dose activity change, negative = inhibition, hits mostly inhibitors; purified TGR, DTNB reduction, TNB absorbance 405 nm; note: % is set by controls: 0 for no effect and ±100 for the full control effect; nearly all actives have a fitted effect of over 60% in size
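Kinetic colorimetric format: TGR-catalysed, NADPH-driven DTNB reduction monitored via TNB absorbance. Enzyme dispensed at 20 nM; compound exposure 15 min at room temperature before reaction start.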
FMDV inh: foot and mouth disease virus antiviral activity; FMDV antiviral cell-based qHTS; Potency, µM (titrated, usually from 57.9 µM), for inactives: at the top dose activity change, negative = inhibition, usual class: inhibitors; 410,000 tested, 1.2% active; AID 1159524; calls by dose curve; tested in HEK293T cells; note: read-out not given here; % is set by controls: 0 for no effect and ±100 for the full control effect; nearly all actives have a fitted effect of over 45% in size
HCV confirm: confirmation of hepatitis C virus inhibitors | AID 720575 | shares compounds with HCV inh | HCVcc-Cre infectious virus cell assay, luciferase, inhibition | Potency, µM (doses to about 41.8 µM), for the others: at the top dose activity, negative = inhibition, hits mostly inhibitors | 640 tested, 78% active; note: nearly all actives have a fitted effect of over 80% in size
HCV cytotox: toxic to HCV host cells, flagging false HCV inhibitors; shares compounds with HCV inh; HCV host cell line cytotoxicity counterscreen; Potency, µM (titrated, usually from 41.8 µM), for inactives: at the highest dose activity change, negative = cytotoxicity, actives largely listed as inhibitors; 640 tested, 22% active; AID 720576;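 note: 44 h compound exposure; % is set by controls: 0 for no effect and ±100 for the full control effect; nearly all actives have a fitted effect of over 55% in size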
* marks the source's active call; other numbers are inactive results; ? = inconclusive; . = not tested or not shown; [ ] = another dose, or the depositor's remark. Unless noted, calls come from the whole dose curve; as a rule, active = well fitted curve in the direction sought with a large enough effect; inconclusive = small, poorly fitted or top-dose-only effect, or another doubt; inactive = no such curve, though single readings can be large; an effect the other way counts as inactive or inconclusive. Potency is the fitted concentration of half-maximal effect.

SMILES	RE007 growth inh	Marburg entry inh	HCV inh	LASV entry inh	Sm TGR inh	FMDV inh	HCV confirm	HCV cytotox
CCOc1cc(CNC(=O)C2CCN(c3nc4ccccc4[nH]3)CC2)cc(OCC)c1OCC	.	.	.	25%[46.1 µM]	-10%	-4%	.	.
CCOC(=O)c1cc(-c2ccco2)nc2c1c(C)nn2CCC#N	-14%	-25%	?	-3%	4µM*	0%	?	10%
C[C@@H](c1ccccc1)N1C[C@H](COCc2ccccc2)Oc2cc(N3CC[C@H](N(C)C)C3)ccc2S1(=O)=O	19%	.	.	.	.	12%	.	.
CCOc1ccc(CN2CCOc3ccc(C(O)c4cccnc4)cc3C2)cc1 (stereo unspecified)	.	.	.	.	.	-29%	.	.
COc1ccc(CCNC(=O)c2cnn(-c3ccc(F)cc3)c2C2CCN(C(=O)OC(C)(C)C)CC2)c(OC)c1	.	.	.	?	5%	0%	.	.
Cc1ccc(C(=O)Nc2ccccc2N2CCCCC2)cc1[N+](=O)[O-]	0%	.	2.2µM*	.	0%	?	16µM*	28µM*
O=C1/C(=C/c2cccnc2)Oc2cc(OS(=O)(=O)c3ccc(F)cc3)ccc21	3%	?	4.5µM*	-22%	3%	22µM*	25µM*	-29%
COc1cc(OC)cc(-c2c(-c3cccs3)c3cc(-c4ccc5[nH]ccc5c4)ccc3n2C)c1	-1%	.	11µM*	.	-21%	47%	14µM*	7%
CO[C@H]1[C@H](NC(=O)c2ccco2)c2ccccc2C12CCN(Cc1ccc3cccc(F)c3n1)CC2	.	.	.	.	.	-19%	.	.
COc1cccc(CNC(=O)c2ccc(NC(=O)CC3SC(N4CCCC4)=NC3=O)cc2)c1 (stereo unspecified)	-8%	?	27%	-2%	-17%	5%	.	.
CC(C)(C)OC(=O)COc1cc(O)c2c(=O)cc(-c3ccccc3)oc2c1	7%	?	?	?	0%	-29%	28µM*	-29%
CCc1sc(Nc2cccc(C)c2C)nc1-c1cc2cccc(OC)c2oc1=O	.	.	.	-1%[46.1 µM]	7%	-2%	.	.
Cc1cccc(CN2C(=O)N/C(=C/c3cc(C)n(-c4cc(C)ccn4)c3C)C2=O)c1	-22%	?	1.8µM*	11µM*	-32%	-30%	16µM*	8%
NC(=O)CN(C/C=C/c1ccccc1)C/C=C/c1ccccc1	-9%	.	0%	.	-2%	-10%	.	.
COc1ccc(/C=C/C(=O)Nc2cccc(S(=O)(=O)NC3=NCCCCC3)c2)cc1OC	5%	.	6.3µM*	.	-11%	40µM*	20µM*	?
O=C(NCC(c1cccnc1)N1CCc2ccccc2C1)C(=O)Nc1ccccc1F (stereo unspecified)	.	.	.	23%[46.1 µM]	7%	-18%	.	.
O=C(c1ccc(C(F)(F)F)cc1)N(Cc1cc2ccc(F)cc2nc1N1CCOCC1)C1CC1	.	.	.	.	.	2%	.	.
COc1cccc(CN2CCCC(c3nc(C)ncc3-c3ccc(F)cc3)C2)c1OC (stereo unspecified)	.	.	.	.	.	-10%	.	.
Cc1cc(C)n(-c2ccc(C(=O)Nc3ccc4c(c3)OCCO4)cc2)n1	18%	-26%	?	4%	-2%	-2%	?	-29%

From PubChem
